Test results from the supplement of paper PMC3545927.
The other results are listed elsewhere or left out. The hit rate among all sequences tested is not known here.

Target: furin, P09958
Assay: furin cleavage Z-score vs untreated control; higher = more cleavage, active = 3.5 or more, inactive = 1 or less, 8 variable residues between constant flanks
Outline: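 Reactions of 0.01 ml ran for 7.5, 15 or 30 min in 50 mM HEPES pH 7.5 with CaCl2 and NaCl, at 1:10 enzyme:substrate. In them, purified furin acted on bead-held 8-mer peptides fused to a cDNA oligonucleotide. The cleavage Z-score was obtained by lowess-adjusting log sequencing counts of released DNA against furin-free reactions and scaling by median absolute deviation.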

Sequence of furin, P09958 (P09958 whole entry): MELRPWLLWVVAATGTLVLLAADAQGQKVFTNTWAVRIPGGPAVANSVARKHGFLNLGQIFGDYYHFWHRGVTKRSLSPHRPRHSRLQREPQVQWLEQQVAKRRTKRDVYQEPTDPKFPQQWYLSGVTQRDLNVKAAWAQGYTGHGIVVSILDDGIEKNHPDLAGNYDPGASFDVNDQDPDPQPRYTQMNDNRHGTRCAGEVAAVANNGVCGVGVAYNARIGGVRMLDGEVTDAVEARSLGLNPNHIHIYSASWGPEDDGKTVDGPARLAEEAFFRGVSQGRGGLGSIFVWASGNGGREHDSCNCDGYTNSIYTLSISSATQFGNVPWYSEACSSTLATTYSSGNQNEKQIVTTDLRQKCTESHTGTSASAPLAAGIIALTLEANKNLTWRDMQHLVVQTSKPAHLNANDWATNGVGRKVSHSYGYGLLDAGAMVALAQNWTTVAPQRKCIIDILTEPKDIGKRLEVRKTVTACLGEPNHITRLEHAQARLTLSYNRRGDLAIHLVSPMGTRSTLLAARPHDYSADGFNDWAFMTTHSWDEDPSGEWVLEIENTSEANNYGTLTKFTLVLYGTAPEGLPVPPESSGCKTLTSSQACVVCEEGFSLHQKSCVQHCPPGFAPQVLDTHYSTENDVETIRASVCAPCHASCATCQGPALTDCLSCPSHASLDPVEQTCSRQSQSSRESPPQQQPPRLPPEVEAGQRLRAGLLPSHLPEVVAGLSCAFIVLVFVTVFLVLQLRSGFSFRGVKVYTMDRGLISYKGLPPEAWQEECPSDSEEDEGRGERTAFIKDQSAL

| Sequence | furin cleavage Z-score (7.5 min) | furin cleavage Z-score (15 min) | furin cleavage Z-score (30 min) |
| --- | --- | --- | --- |
| CALRDIWDWIAGNASASA [HC1149] | -0.31 (inactive) | 1.9 | 1.08 |
| CAMMNWSPTTAGNASASA [HC322] | -3.83 (inactive) | 0.346 (inactive) | -1.29 (inactive) |
| CALDLSGWFTAGNASASA [HC1643] | 1.07 | 0.845 (inactive) | -0.793 (inactive) |
| CAQALDCEIYAGNASASA [HC1591] | -1.45 (inactive) | 0.168 (inactive) | -0.351 (inactive) |
| CAKRGREFRIAGNASASA [FS-909] | 0.58 (inactive) | -0.852 (inactive) | -0.651 (inactive) |
| CAKRGRKRRSAGNASASA [FS-1021] | 13.5 (active) | 12.1 (active) | 11.2 (active) |
| CATKDNFKRSAGNASASA [FS-727] | 2.99 | 1.62 | 3.93 (active) |
| CATKADKRRSAGNASASA [FS-1093] | 1.16 | -0.227 (inactive) | 0.33 (inactive) |
| CATDDDFERSAGNASASA [FS-629] | -0.626 (inactive) | -1.72 (inactive) | 0.0381 (inactive) |
| CATKDRKRRSAGNASASA [FS-880] | 13.4 (active) | 13.2 (active) | 8.6 (active) |
| CARVTRYSNIAGNASASA [FS-2198] | -0.808 (inactive) | -0.0709 (inactive) | 0.615 (inactive) |
| CAEMVVCCSMAGNASASA [HC2126] | -1.21 (inactive) | -1.21 (inactive) | 0.778 (inactive) |
| CATTPGSGSWAGNASASA [HC42] | -0.496 (inactive) | -0.533 (inactive) | -0.629 (inactive) |
| CADDVVCCSMAGNASASA [HC2111] | -0.752 (inactive) | 0.00684 (inactive) | -0.0395 (inactive) |
| CAMEECSQHHAGNASASA [HC1775] | 1.05 | -0.421 (inactive) | 0.321 (inactive) |
| CARMRRHHHHAGNASASA [FS-2158] | 2.42 | 4.46 (active) | 5.23 (active) |
| CARHRKHSPQAGNASASA [FS-2680] | 0.00638 (inactive) | 0.0202 (inactive) | -0.323 (inactive) |
| CARHRRHHHQAGNASASA [FS-2337] | 2.13 | 3.45 | 4 (active) |
| CAHPKQEKRSAGNASASA [FS-1209] | -0.192 (inactive) | 1 (inactive) | 1.55 |
| CAHPHRQRKEAGNASASA [FS-1009] | 2.12 | 4.93 (active) | 2.5 |
| CAQAGRSRKEAGNASASA [FS-950] | 0.322 (inactive) | -1.35 (inactive) | 0.565 (inactive) |
| CAVPHPNIEEAGNASASA [HC839] | 0.645 (inactive) | -1.08 (inactive) | 0.089 (inactive) |
| CALTESTLSTAGNASASA [HC1328] | -0.00854 (inactive) | 0.199 (inactive) | 1.01 |
| CAHPKRAVREAGNASASA [FS-2864] | 8.59 (active) | 8.52 (active) | 7.41 (active) |
| CAHRSRKAKEAGNASASA [FS-1010] | 1.54 | 0.417 (inactive) | 1.2 |
| CAHPHRTKREAGNASASA [FS-795] | 11.5 (active) | 12 (active) | 10.4 (active) |
| CALTERTKREAGNASASA [FS-1138] | 12.3 (active) | 13 (active) | 9.22 (active) |
| CAREKKAALEAGNASASA [FS-2656] | -1.1 (inactive) | 1.19 | 0.78 (inactive) |
